Screening data: PubChem, National Center for Advancing Translational Sciences (NCATS)
Sampled rows, rich in hits. Any-hit rate of the full collection: about 0.95%.
A647 autofl – compound autofluorescence in A647 spectral region; 59,000 tested, under 10 active; AID 592; Compound fluorescence, A647 channel (570/671 nm), Tris buffer; max dye-equivalent concentration, M;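 further: values scaled relative to a standard on each plate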
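Compound fluorescence was measured in 100 mM Tris buffer, pH 8.0, after 15 min at room temperature, using 570 nm excitation and 671 nm emission filters. Signal was normalized to a per-plate Alexa 647 standard curve and expressed as dye-equivalent concentration at each compound concentration.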
Fluorescein autfl – compound fluoresces in the fluorescein spectral region. Compound autofluorescence, 480/540 nm, fluorescein-equivalent; stronger effect = higher value. max fluorescein-equivalent concentration, M. AID 593. 59,000 tested, 0.91% active; in the data active means max fluorescein-equivalent concentration above about 10 nM; inconclusive means between about 1.1 nM and that limit
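Library compounds, added at multiple concentrations to pH 8.0 Tris buffer (100 mM), incubate 15 min at room temperature before CCD imaging at 480 nm excitation and 540 nm emission.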
Texas Red fluor – compounds fluorescent in Texas Red spectral region. Compound fluorescence, Texas Red channel, 547/618 nm; stronger effect = higher value. max dye-equivalent concentration, M. 59,000 tested, 0.06% active. AID 587; in the data active means max dye-equivalent concentration above about 10 nM; inconclusive means between about 1.1 nM and that limit
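Dye-equivalent concentrations come from scaling compound signal (ex 547, em 618 nm) to six Texas Red standard concentrations run on every plate, after 15 min room-temperature incubation in pH 8.0 Tris (100 mM).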
Resorufin fluor – resorufin region autofluorescence; 59,000 tested, 0.04% active; AID 588; max dye-equivalent concentration, M; Compound fluorescence, resorufin region 547/598 nm, buffer; stronger effect = higher value
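Intrinsic fluorescence profiled in the resorufin window (ex 547 nm, em 598 nm) after 15 min at room temperature in pH 8.0 Tris buffer (100 mM); responses normalized against a six-point resorufin standard series as dye-equivalent concentration.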
A488 fluor – compound autofluorescence in A488 spectral region. compound autofluorescence, A488 spectral region, dye equivalency; Compound Type: qHTS ECL - MLSMR. max dye equivalency, M. 59,000 tested, 0.1% active. AID 591
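Compound autofluorescence was read in 100 mM Tris pH 8.0 after 15 min at room temperature, ex 480 nm/em 540 nm. Intensities were converted to A488 dye-equivalent concentration using an on-plate six-point A488 standard curve.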
Rhodamine autofl – compound fluoresces in the rhodamine spectral region | Rhodamine-region fluorescence, 547/598 nm, Tris buffer; stronger effect = higher value | max dye-equivalent concentration, M | 59,000 tested, 0.05% active | AID 594; in the data active means max dye-equivalent concentration above about 11 nM; inconclusive means between about 1.1 nM and that limit
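Steps: pin-transfer compounds into pH 8.0 Tris (100 mM), hold 15 min at room temperature, image with a 547/598 nm filter pair, and convert intensities to rhodamine-equivalent concentration using a six-point on-plate rhodamine series.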
Numbers without * were called inactive; i = inactive; ? = inconclusive. Unless noted, how the calls were made is not given here.

SMILES	A647 autofl	Fluorescein autfl	Texas Red fluor	Resorufin fluor	A488 fluor	Rhodamine autofl
Cn1cc[nH]c1=S	1.8e-08	2.2e-08M*	i	i	i	i
Cc1cccc(S(=O)(=O)c2c(N)n(Cc3ccco3)c3nc4ccccc4nc23)c1	1.5e-08	1.7e-08M*	i	i	i	i
Cn1c(=O)[nH]c2cc(Cl)cnc21	9e-08	1.8e-08M*	i	i	i	i
O=C(O)CCCCCC[C@@H]1C(=O)NC(=O)N1CC[C@@H](O)C1CCCCC1	1e-09	i	i	i	i	i
CN(C)c1ccc(-c2nnc(-c3ccc(S(=O)(=O)C(F)F)cc3)o2)cc1	2.5e-08	2e-08M*	i	i	i	i
N=C(N)SCCN1CCCCC1	8.4e-09	i	i	i	i	i
N#Cc1c(N2CCCCC2)nc(N2CCCCC2)c2c1CCN(Cc1ccccc1)C2	1.3e-09	4.8e-08M*	i	i	?	i
CC(=O)c1c[nH]c2ccc(C)cc2c1=O	5.5e-09	?	i	i	i	i
COCCn1c(=O)c(C)nc2cnc(Nc3ccccc3)nc21	5.2e-09	?	i	i	i	i
COc1ccc(-c2ccc(-c3noc(-c4ccccc4OC)n3)c(OC)n2)cc1	1e-09	2.8e-08M*	i	i	?	i
Cc1ccc2[nH]c3c(c2c1)CN(C(=O)CN1CCSCC1)CC3	1.5e-09	?	?	i	i	i
C=CCNc1nc(N)c(C(=O)Nc2cc(C)on2)s1	1e-09	i	i	i	i	i
O=C1CN(/N=C\c2ccc([N+](=O)[O-])o2)C(=O)N1	2.4e-08	1.6e-07M*	?	i	?	i
CCN1CC=C2C(C1)C(c1ccc(Cl)s1)C(C#N)=C(N)C2(C#N)C#N (stereo unspecified)	1e-09	8.6e-08M*	i	i	?	i
CC(=O)[C@@H]1[C@H]2[C@@H](C(=O)[C@H]3OC[C@H]2O3)[C@@H]2C=Cc3ccccc3N12	2.1e-08	1.1e-08M*	?	i	i	i
O=C(Cn1cc(C(=O)COc2ccccc2)c2ccccc21)NCc1ccco1	1.1e-08	1.5e-08M*	i	i	i	i
CC1(C)CCC2=C(O1)c1ccccc1C(=O)C2=O	3.6e-08	?	i	i	i	i
COc1ccc(NC(=O)N2CCC3(CC2)CCN(C(=O)c2ccncc2)CC3)cc1	1e-09	i	i	i	i	i
CC(C)OCCCn1c(=NC(=O)c2ccncc2)c(C#N)cc2c(=O)n3ccccc3nc21	1e-09	1.9e-08M*	i	i	i	i
Cc1ccc(C2C(C#N)=C(N)SC(N)=C2C#N)c(C)c1	1.9e-08	1e-08M*	i	i	i	i
COCCn1c(=O)c(-c2cccs2)nc2cnc(Oc3ccc(OC)cc3)nc21	1e-09	i	i	i	i	i
C[C@@]12CCC(=O)C=C1CC[C@@H]1[C@@H]2[C@H](O)C[C@]2(C)[C@@H]1CC[C@]2(O)C(=O)COC(=O)CCC(=O)O	3.4e-09	?	i	i	i	i
Cc1cc(=O)[nH]c(SCCOc2ccc3c(c2)CCC3)n1	1e-09	i	i	i	i	i
CC(=O)Nc1ccc(S(=O)(=O)Nc2nc3ccccc3nc2Sc2nncn2C)cc1	4.6e-09	1.4e-08M*	i	i	i	i
CNC(=O)c1cc2ccc(OC)cc2oc1=O	1e-09	1.7e-08M*	i	i	i	i
CC(=O)O[C@@H]1CC[C@]2(C)[C@H]3CC[C@]4(C)[C@H](C[C@H]5CCCC[C@@]54C(C)=O)[C@@H]3CC(=O)[C@@]2(O)C1	4.7e-09	i	?	i	i	i
Nc1ncnc2c1ncn2[C@H]1O[C@@H](C(=O)O)[C@@H](O)[C@H]1O	1e-09	i	i	i	i	i
